Nrf2 ARE act – activators of Nrf2 (ARE) signaling; 0.31% of 410,000 active; AREc32 ARE-luciferase reporter (MCF7-derived line), luminescence, 24 h; Potency, µM (top dose mostly 46.1 µM), inactives show top-dose activation, hits mostly activators; also: % of control where 0% means no effect; nearly all actives have a fitted effect of over 65% in size
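Nrf2 activation is followed as ARE-luciferase induction in the AREc32 line after one day of compound treatment; luminescence is read with Steady-Glo.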
ELG1 repair inh – blocks ELG1-dependent DNA repair in HEK293T cells; HEK293T ELG1-luciferase reporter, luminescence, 16 h; DNA damage induced by 5-fluorouridine; Potency, µM (titrated, usually from 46.1 µM), for the others: at the highest dose activity change, negative = inhibition, most hits filed as inhibitors; 2.3% of 330,000 active; also: % is scaled to controls: 0 for no effect and ±100 for the full control effect; nearly all actives have a fitted effect of over 55% in size
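Luminescence from the luciferase reporter, measured 30 min after ONE-Glo reagent at room temperature, was the read-out. Beforehand, 2,000 cells per well were exposed for 16 hr at 37 °C to 5-fluorouridine together with compound or vehicle.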
IDH1 R132H inh – human IDH1 R132H inhibition. AID 602179. 0.093% of 390,000 active. Potency, µM (highest dose often 76.6 µM), for the others: top-dose activity change, negative = inhibition, hits mostly inhibitors. IDH1-R132H enzyme, NADPH consumption, diaphorase/resazurin fluorescence; also: % is scaled to controls: 0 for no effect and ±100 for the full control effect; nearly all actives have a fitted effect of over 65% in size
Target sequence (O75874 whole entry R132H, stated change not applied): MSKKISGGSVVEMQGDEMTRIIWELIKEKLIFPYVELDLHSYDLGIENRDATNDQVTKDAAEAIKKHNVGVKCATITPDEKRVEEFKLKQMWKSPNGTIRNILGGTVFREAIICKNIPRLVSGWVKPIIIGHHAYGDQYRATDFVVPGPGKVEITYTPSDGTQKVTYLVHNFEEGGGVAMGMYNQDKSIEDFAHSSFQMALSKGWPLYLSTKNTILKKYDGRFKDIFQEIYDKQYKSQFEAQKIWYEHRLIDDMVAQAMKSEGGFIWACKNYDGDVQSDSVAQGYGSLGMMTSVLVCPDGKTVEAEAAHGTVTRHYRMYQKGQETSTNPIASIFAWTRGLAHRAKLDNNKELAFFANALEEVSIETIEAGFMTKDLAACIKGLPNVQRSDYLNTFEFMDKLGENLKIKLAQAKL
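IDH1-R132H (0.5 ug/mL dispensed) in pH 7.5 Tris buffer was preincubated 30 min with compound, then given a substrate mix of 0.016 mM NADPH and 2 mM alpha-KG for 80 min at room temperature; remaining NADPH was read by diaphorase/resazurin fluorescence.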
A549 viability – kills or reduces viability of A549 cells in Nrf2 counter-screen. AID 504648. Potency, µM (doses to about 46 µM), for the others: top-dose activity change, negative = cytotoxicity, most hits filed as inhibitors. 0.16% of 390,000 active. A549 ARE-Fluc cells, CellTiter-Fluor viability, 18-24 h; also: % is scaled to controls: 0 for no effect and ±100 for the full control effect
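Cytotoxicity counterscreen: CellTiter-Fluor fluorescence was measured in A549 ARE_Fluc cells after 18-24 h of compound exposure in a concentration series. The subsequent BugLite luminescent read reports ARE-luciferase activity.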
Nrf2 inh – blocks Nrf2 signaling. 2.1% of 360,000 active. A549 ARE-Fluc reporter, luciferase luminescence, 18-24 h. Potency, µM (highest dose often 46 µM), without a hit: at the highest dose activity change, negative = inhibition, most hits filed as inhibitors; also: % is scaled to controls: 0 for no effect and ±100 for the full control effect; nearly all actives have a fitted effect of over 60% in size
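A549 ARE_Fluc cells (5000/well, 5% FBS OPTI-MEM) pre-incubated 2 h, then treated with compounds 18-24 h at 37C/5% CO2 in concentration-response. CellTiter-Fluor viability read first; BugLite luciferase luminescence after 15 min at room temperature gives Nrf2 activity.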
* = called active by the depositor; ? = inconclusive; . = no result given; [ ] = remark or other dose. Sampled rows, rich in hits. Any-hit rate of the full collection: about 3.8%. Calls follow the shape of the dose curve; as a rule, active = well fitted curve in the direction sought with a large enough effect; inconclusive = small, poorly fitted or top-dose-only effect, or another doubt; inactive = no such curve, though single readings can be large; an effect the other way counts as inactive or inconclusive. Potency is read from the fitted curve at half-maximal effect.

SMILES	Nrf2 ARE act	ELG1 repair inh	IDH1 R132H inh	A549 viability	Nrf2 inh
CC1C=CC(C)C(C(=O)c2ccccc2)C1C(=O)c1ccccc1 (stereo not drawn)	0%	.	2%	.	.
CC(C)c1nc(SCC(=O)N2CC(=O)Nc3ccccc32)c2ccccc2n1	12%	-9%	11%	-12%	?
CCOc1ccc(/C=C2/Sc3ccc(C(=O)N4CCOCC4)cc3N(C)C2=O)cc1OC	10%	8.2µM*	20%	-14%	?
CCC(Sc1ccc(Cl)cc1)C(=O)Nc1nnc(-c2cccc([N+](=O)[O-])c2)s1 (stereo not drawn)	13µM*	?	1%	14%	?
COc1ccc(-n2ncc(C(=O)NCc3ccccc3)c2C2CCN(C(=O)OC(C)(C)C)CC2)cc1	0%	.	-1%	-2%	-11%
CC[C@]12c3[nH]c4cc(-c5ccco5)ccc4c3CCN1C(=O)[C@@H](CC(=O)NC/C=C(\C)CCC=C(C)C)C[C@@H]2C(=O)N1CCN(C(=O)c2ccco2)CC1	5%	?	-25%	-27%	?
COc1ccc(/C=N\NC(=O)c2ccccc2Br)cc1COc1ccccc1	0%	6%	11%	-18%	?
O=C(COc1ccccc1Cl)Nc1ccc2nc(SCC(=O)N3CCOCC3)sc2c1	-1%	.	-5%	-1%	-18%
Cc1ccc2c(CC(=O)Nc3cc(C(F)(F)F)ccc3Cl)coc2c1C	0%	.	0%	-8%	?
CCOC(=O)N1CCN(C(=O)c2ccc(S(=O)(=O)Nc3ccc(C)cc3)cc2)CC1	0%	?	2%	-16%	10µM*
CCn1c(=O)cc(SCC(=O)NCCc2ccc(OC)cc2OC)c2ccccc21	4%	.	-9%	1%	-26%[9.27 µM]
N#CNC(=Nc1cccc(F)c1)SCc1ccccc1	11%	-4%	3%	2%	-24%
Cc1cc(C)c(NC(=O)C(C)n2nc(-c3ccc(C)c(C)c3)ccc2=O)c(C)c1 (stereo not drawn)	0%	.	12%	-4%	-16%
O=C(COc1ccccc1C(=O)NCc1ccccn1)Nc1ccc(Br)cc1	0%	16µM*	6%	-4%	4%
CCC(C)Sc1nc2c(c(=O)[nH]c(=O)n2C)n1CC(O)COc1ccccc1C (stereo not drawn)	0%	16µM*	6%	-1%	-24%
COc1cc(-c2nnc(CSc3nnc(N)s3)o2)cc(OC)c1OC	0%	4%	5%	0%	-6%
Cc1nc(-c2cccc(NC(=O)c3ccc(Cl)c(S(=O)(=O)N4CCCC4)c3)c2)cs1	-2%	.	12%	.	.
Cc1ccc(Cl)cc1S(=O)(=O)N1CCC(C(=O)NC2CCN(Cc3ccccc3)CC2)CC1	0%	5.2µM*	-2%	2%	?
O=S(=O)(c1ccccc1)N1CCN(CCc2ccccc2)CC1	0%	?	6%	0%	?
COc1ccc(C2=Nn3c(nnc3-c3ccccc3F)SC2)cc1OC1CCCC1	-1%	?	.	-24%	?
CC(C)CC(C)NNC(=O)c1cc2ccccc2[nH]1 (stereo not drawn)	3%	?	2%	17%	?
COc1ccc(CN(Cc2ccccc2)C(=O)c2ccccc2O)cc1COc1ccc(NC(C)=O)cc1	.	.	.	-1%	21%
Cn1c(=O)c([N+](=O)[O-])c(Cl)c2ccccc21	9%	?	-4%	21µM*	?
COc1cc(SC)ccc1C(=O)N1CCN(Cc2ccc3c(c2)OCO3)CC1	1%	?	3%	-3%	15µM*
CCCCCOC(=O)C1=C(C)NC(=O)NC1c1ccc2c(c1)OCO2 (stereo not drawn)	0%	-6%	-1%	-2%	?
SMILES	Nrf2 ARE act	ELG1 repair inh	IDH1 R132H inh	A549 viability	Nrf2 inh
C/C(N)=C(/C#N)C(=O)CSc1nc2ccccc2c(=O)n1-c1ccc(C)c(Cl)c1	0%	6.5µM*	2%	-18%	?
Cn1c(Sc2ccc(Cl)cc2)c(C=O)c2ccccc21	10%	7.3µM*	8%	-1%	-11%
COc1ccc(OC)c(CCNC(=O)Cn2nc(C)c3c(C)n(-c4ccc(C)cc4)nc3c2=O)c1	2%	?	-13%	-15%	10µM*
CC1CCN(Cc2c(C(=O)N/N=C/c3ccc(C(F)(F)F)cc3)nnn2-c2nonc2N)CC1	0%	-1%	-7%	?	26µM*
O=C1N[C@@H](c2ccccc2)COC(=O)[C@@H](Cc2ccc(F)cc2)CC/C=C/C[C@H]1CC(=O)N(CCO)Cc1ccccc1	-2%	15µM*	-5%	?	?
COc1cc(-c2nc3ccccc3s2)ccc1O	6.3µM*	?	-20%	-8%	18µM*
O=C1CCCN1c1ccc(S(=O)(=O)NCCOc2ccccc2)cc1	0%	?	4%	-11%	13µM*
O=C1/C(=C/c2ccc(N3CCOCC3)o2)SC(=Nc2ccccc2)N1CCc1c[nH]c2ccccc12	?	?	-2%	?	?
CC(C)OC(=O)c1cc2c(ccn2-c2ccc(F)cc2)n1CC(=O)N1CCN(C(=O)c2ccco2)CC1	-1%	8.2µM*	0%	-4%	-8%
COc1ccc(C(=O)Nc2cc(C)nn2-c2nc3ccccc3[nH]2)c(OC)c1	0%	23µM*	-7%	-8%	?
O=C(CSc1n[nH]c(=O)n1Cc1ccccc1)Nc1ccc(F)c(F)c1F	-1%	3%	-9%	8%	-26%
COc1ccc(OC)c(NC(=O)CN(c2ccc(C(C)C)cc2)S(=O)(=O)c2c(C)noc2C)c1	3%	8.2µM*	5%	2%	?
CC(O)CNc1nc2c(c(=O)n(C)c(=O)n2C)n1C/C=C/c1ccccc1 (stereo not drawn)	0%	23µM*	-4%	-6%	23µM*
CCCCC(=O)NC(c1ccccc1OC)c1ccc2cccnc2c1O (stereo not drawn)	0%	?	-17%	-25%	21µM*
Cc1cc(C(=O)CN2C(=O)C(=O)N(Cc3ccccc3)C2=O)c(C)n1CC1COc2ccccc2O1 (stereo not drawn)	0%	6.5µM*	-5%	-7%	?
C[C@]12c3[nH]c4ccc(Cl)cc4c3CCN1C(=O)[C@@H](CC(=O)NCCc1ccccn1)C[C@@H]2C(=O)N1CCCCC1	7%	7.3µM*	-13%	0%	4%
O=C(Nc1ccc(OC(F)(F)F)cc1)Nc1cccc([N+](=O)[O-])c1	0%	?	7%	?	21µM*
CCOc1ccc(N(C)S(=O)(=O)c2ccc(C)c(C(=O)N3CCN(Cc4ccc5c(c4)OCO5)CC3)c2)cc1	3%	16µM*	-5%	-9%	?
CCn1cnc2cc(NC(=O)COc3ccc(C)cc3)ccc21	-1%	.	-1%	1%	2%
COc1cccc(NC(=O)NCCCSC2CCCCC2)c1	0%	-12%	0%	-3%	-25%
CSc1ccc(Cl)c(C(=O)N2CCOc3ccccc32)c1	4%	9.2µM*	10%	-1%	?
